In the supplement of paper PMC11732987, “Enantioselective OTUD7B fragment discovery through chemoproteomics screening and high-throughput optimisation” (Communications Chemistry, 2025):

Assays:
Assay in all cases: log2 ratio of Biotin-Ahx-Ub-VS probe labelling (fragment/DMSO); higher = less target engagement (more negative = stronger competition), active = hit call of the paper (q ≤ 0.05, log2 ratio ≤ -1)
Conditions in all cases: compound concentration: 200 uM; treatment time: 3 h
OTUD6B = molecular target: T1, OTUD6B (UniProt Q8N6M0)
T1 sequence (whole entry): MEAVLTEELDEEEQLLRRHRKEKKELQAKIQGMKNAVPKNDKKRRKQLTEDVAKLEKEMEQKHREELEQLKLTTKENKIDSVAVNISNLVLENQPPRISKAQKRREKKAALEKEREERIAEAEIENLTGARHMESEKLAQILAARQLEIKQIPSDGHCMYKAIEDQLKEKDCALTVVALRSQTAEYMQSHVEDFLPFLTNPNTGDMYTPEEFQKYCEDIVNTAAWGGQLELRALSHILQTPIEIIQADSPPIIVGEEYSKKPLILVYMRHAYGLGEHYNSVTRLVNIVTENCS
Summary of the method: (§1)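 Triplicate samples of HEK293T lysate, 495 µg each, received fragment at 200 µM or vehicle for 3 h, followed by Biotin-Ahx-Ub-VS (0.5 µM final) for 1 h. After NeutrAvidin enrichment of labelled DUBs and LysC/trypsin digestion, peptides were run by diaPASEF LC-MS/MS. The values are average log2 fragment/vehicle ratios from global-median-normalised Spectronaut label-free quantities, tested by unpaired t-test on proteins having ≥2 unique peptides.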

OTUD7B = molecular target: T2, OTUD7B (UniProt Q6GQQ9)
T2 sequence (whole entry): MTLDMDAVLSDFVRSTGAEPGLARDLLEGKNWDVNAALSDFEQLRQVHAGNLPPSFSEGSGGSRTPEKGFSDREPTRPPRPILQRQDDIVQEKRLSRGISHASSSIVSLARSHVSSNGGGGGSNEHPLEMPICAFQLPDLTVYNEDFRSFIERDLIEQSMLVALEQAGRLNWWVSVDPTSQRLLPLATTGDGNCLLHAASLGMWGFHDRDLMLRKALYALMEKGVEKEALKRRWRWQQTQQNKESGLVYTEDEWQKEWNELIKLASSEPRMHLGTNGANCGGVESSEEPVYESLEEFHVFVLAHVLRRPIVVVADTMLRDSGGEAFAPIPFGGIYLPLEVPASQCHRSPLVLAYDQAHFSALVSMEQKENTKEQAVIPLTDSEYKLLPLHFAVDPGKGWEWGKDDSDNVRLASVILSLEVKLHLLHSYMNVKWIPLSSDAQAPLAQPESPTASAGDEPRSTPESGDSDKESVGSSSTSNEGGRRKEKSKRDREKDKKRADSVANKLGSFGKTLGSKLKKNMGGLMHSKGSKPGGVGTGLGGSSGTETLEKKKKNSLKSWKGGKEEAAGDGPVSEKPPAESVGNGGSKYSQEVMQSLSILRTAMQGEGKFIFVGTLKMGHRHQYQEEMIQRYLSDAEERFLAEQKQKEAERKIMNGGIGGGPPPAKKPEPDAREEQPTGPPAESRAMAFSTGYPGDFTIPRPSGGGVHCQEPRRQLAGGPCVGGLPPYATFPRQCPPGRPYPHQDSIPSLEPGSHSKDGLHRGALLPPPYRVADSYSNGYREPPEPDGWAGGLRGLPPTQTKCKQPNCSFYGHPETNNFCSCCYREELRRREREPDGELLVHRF
Summary of the method: as §1

PRPF8 = PRPF8 (UniProt Q6P2Q9)
Summary of the method: as §1

PSMD7 = molecular target: T3, PSMD7 (UniProt P51665)
T3 sequence (whole entry): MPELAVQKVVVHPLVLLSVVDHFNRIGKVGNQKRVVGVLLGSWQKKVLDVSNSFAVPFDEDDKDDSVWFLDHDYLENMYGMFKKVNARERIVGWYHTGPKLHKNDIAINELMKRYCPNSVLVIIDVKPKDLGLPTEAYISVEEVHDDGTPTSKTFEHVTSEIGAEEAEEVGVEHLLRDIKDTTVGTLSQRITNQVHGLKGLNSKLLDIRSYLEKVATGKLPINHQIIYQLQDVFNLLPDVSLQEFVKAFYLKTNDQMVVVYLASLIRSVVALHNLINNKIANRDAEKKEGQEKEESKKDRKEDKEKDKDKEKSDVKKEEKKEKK
Summary of the method: as §1

UCHL1 = UCHL1 (UniProt P09936)
Summary of the method: as §1

UCHL3 = molecular target: T4, UCHL3 (UniProt P15374)
T4 sequence (whole entry): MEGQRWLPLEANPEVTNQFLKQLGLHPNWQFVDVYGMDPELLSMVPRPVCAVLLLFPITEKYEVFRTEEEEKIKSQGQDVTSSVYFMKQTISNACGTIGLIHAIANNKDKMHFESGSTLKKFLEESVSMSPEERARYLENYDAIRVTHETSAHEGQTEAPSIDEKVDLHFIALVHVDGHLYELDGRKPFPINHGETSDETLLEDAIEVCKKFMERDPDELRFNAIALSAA
Summary of the method: as §1

UCHL5 = molecular target: T5, UCHL5 (UniProt Q9Y5K5)
T5 sequence (whole entry): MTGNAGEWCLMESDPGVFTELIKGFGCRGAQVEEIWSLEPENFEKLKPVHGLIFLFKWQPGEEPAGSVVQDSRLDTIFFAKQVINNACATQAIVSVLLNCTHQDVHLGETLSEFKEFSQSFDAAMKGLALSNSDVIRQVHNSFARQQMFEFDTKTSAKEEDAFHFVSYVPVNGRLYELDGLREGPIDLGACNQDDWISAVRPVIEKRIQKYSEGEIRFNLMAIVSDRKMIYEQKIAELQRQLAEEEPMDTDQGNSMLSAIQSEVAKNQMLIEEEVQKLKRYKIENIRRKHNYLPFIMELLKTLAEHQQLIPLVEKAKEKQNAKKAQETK
Summary of the method: as §1

USP10 = USP10 (UniProt Q14694)
Summary of the method: as §1

USP15 = molecular target: T6, USP15 (UniProt Q9Y4E8)
T6 sequence (whole entry): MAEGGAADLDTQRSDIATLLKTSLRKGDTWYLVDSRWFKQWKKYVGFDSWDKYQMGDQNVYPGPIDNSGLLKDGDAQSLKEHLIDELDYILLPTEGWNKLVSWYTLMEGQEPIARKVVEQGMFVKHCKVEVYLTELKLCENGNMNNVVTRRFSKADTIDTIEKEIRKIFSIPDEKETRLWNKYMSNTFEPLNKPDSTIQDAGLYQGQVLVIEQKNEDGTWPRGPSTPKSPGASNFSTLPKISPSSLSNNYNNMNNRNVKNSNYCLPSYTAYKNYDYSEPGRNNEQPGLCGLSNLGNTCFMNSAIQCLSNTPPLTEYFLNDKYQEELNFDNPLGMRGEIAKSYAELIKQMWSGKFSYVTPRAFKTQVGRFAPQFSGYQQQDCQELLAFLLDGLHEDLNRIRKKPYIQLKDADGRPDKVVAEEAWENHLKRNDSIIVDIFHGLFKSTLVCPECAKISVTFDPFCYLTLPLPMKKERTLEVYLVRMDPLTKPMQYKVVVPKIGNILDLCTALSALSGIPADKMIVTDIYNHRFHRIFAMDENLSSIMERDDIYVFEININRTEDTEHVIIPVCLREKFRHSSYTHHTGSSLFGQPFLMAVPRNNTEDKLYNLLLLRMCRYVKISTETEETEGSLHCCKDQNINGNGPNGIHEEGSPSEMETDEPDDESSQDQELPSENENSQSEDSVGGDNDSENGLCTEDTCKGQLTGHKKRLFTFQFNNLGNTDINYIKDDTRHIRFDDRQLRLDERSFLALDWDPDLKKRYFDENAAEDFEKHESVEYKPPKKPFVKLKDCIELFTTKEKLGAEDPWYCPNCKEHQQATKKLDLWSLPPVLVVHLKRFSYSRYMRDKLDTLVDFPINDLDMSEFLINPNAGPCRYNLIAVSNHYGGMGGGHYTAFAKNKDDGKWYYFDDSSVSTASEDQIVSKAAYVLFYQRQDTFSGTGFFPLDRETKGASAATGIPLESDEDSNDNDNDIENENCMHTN
Summary of the method: as §1

USP16 = USP16 (UniProt Q9Y5T5)
Summary of the method: as §1

Measured: log2 ratio of Biotin-Ahx-Ub-VS probe labelling

Sequence of USP16 (Q9Y5T5 whole entry, looked up): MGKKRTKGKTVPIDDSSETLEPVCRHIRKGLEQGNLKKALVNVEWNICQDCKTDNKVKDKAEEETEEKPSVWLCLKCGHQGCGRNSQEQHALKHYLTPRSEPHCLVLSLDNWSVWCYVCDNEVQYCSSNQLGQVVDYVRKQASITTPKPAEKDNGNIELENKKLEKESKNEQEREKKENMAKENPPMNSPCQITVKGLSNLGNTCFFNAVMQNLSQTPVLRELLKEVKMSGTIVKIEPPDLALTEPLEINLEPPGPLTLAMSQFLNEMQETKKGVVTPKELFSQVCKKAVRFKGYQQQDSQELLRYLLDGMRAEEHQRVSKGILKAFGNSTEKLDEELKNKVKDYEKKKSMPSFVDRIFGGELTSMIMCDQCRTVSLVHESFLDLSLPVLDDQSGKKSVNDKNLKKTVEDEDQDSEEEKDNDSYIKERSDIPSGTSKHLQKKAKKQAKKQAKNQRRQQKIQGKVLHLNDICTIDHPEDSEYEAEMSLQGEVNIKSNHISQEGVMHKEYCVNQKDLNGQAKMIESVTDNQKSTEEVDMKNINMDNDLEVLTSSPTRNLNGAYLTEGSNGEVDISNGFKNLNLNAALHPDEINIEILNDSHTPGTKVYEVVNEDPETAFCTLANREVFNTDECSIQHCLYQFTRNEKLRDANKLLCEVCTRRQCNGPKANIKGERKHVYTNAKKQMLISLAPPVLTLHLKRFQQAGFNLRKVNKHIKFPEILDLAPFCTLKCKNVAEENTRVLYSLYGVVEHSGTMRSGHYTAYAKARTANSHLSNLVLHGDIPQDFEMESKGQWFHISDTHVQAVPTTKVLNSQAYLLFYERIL
Sequence of UCHL1 (P09936 whole entry, looked up): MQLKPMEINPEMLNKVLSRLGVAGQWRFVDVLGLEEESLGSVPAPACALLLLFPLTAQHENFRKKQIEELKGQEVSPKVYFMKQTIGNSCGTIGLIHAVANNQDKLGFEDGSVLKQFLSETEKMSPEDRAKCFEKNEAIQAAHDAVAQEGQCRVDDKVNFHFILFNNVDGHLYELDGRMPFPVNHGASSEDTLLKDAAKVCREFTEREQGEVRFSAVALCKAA
Sequence of USP10 (Q14694 whole entry): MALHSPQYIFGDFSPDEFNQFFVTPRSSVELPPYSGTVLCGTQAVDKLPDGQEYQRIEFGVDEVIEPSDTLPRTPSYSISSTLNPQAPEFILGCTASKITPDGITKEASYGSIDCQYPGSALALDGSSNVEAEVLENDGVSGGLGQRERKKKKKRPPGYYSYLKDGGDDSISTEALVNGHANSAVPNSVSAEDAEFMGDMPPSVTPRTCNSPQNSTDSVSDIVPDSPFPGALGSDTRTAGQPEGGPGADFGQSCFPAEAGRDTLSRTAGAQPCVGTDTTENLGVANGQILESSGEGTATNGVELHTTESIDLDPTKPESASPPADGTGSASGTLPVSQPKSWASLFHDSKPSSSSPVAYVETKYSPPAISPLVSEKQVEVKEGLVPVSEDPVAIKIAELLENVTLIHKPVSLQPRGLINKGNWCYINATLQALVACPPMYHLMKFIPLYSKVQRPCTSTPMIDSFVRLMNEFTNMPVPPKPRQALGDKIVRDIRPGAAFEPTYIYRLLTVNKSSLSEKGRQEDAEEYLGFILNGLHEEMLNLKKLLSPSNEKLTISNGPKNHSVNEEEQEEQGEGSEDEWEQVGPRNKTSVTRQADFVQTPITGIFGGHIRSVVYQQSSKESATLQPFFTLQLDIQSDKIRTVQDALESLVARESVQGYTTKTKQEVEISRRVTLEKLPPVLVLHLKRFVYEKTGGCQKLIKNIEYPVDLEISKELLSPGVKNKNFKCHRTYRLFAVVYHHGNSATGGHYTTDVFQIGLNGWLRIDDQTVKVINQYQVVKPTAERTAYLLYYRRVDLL

O=C(CCl)NCCc1ccc(F)cc1
active: UCHL1 -1.09
inactive: OTUD6B 0.0481 | OTUD7B -0.435 | PRPF8 -0.0623 | PSMD7 0.0236 | UCHL3 0.132 | UCHL5 -0.0307 | USP10 -0.0913 | USP15 -0.0724 | USP16 0.107
